An excerpt weighted towards active compounds, which were near 1.6% of everything screened.
KCNH2 3.1 block: inhibitors of human KCNH2 3.1 potassium channel isoform | U2OS KCNH2 3.1, thallium flux FluxOr; stronger effect = lower value | activity change, % (tested at about 1.8 µM) | 340,000 tested, 0.95% active | AID 720553;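 active = maximum activity change below -70%; inconclusive = maximum activity change from -70% to -50%; inactive = maximum activity change above -50%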;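 also: thallium influx rate constant from kinetic fluorescence after stimulation buffer; % is scaled to controls: 0 for no effect and ±100 for the full control effect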
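Kinetic fluorescence (2 min after stimulation buffer) measures Tl+ influx through KCNH2 3.1 expressed by viral transduction in U2OS cells; the rate constant is normalized against DMSO controls serving as positive and negative references.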
GRP78 ERSR act: ER stress response induction in glioma | 420,000 tested, 0.02% active | Potency, µM, for inactives: top-dose activation, most hits filed as activators | U87-MG GRP78 promoter luciferase reporter, 16 h; active = well fitted activation curve with a large enough effect; inconclusive = small, poorly fitted or top-dose-only effect; inactive = no such curve, though single readings can be large or run the other way; also: potency is read from the fitted curve at half-maximal effect; series mostly up to about 76 µM; % of control where 0% means no effect; nearly all actives have a fitted effect of over 35% in size
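Stably transfected U87-MG glioma cells carrying a GRP78-based luciferase sensor; 16 h compound incubation. Luminescence end-point read 10 min after Bright-Glo addition at room temperature.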
gsp antagonist: gsp mutant antagonism | 340,000 tested, 0.4% active | gsp-mutant cells, cAMP HTRF, 30 min | Potency, µM (titrated, usually from 76.9 µM), for the others: at the highest dose activity change, negative = inhibition, actives largely listed as inhibitors | AID 624288; calls by dose curve; cell line not stated here;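 also: intracellular cAMP measured with PDE inhibitor Ro 20-1724 present during compound exposure; potency is read from the fitted curve at half-maximal effect; % is scaled to controls: 0 for no effect and ±100 for the full control effect; nearly all actives have a fitted effect of over 65% in size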
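HTRF cAMP measurement after 30 min RT detection following 30 min, 37C compound treatment alongside […] (added as 300 uM solution) in G418-selected cells seeded at 2000/well and grown 16–24 h.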
Akt phos inh: Akt phosphorylation inhibition | 360,000 tested, 0.32% active | Neuro2A IGF-stimulated pAkt S473 HTRF, 20 min; stronger effect = lower value | activity change, % for hits at 50 µM; in the data active = activity change below about -80%; inconclusive = mostly about -51% to -80%; also: % is scaled to controls: 0 for no effect and ±100 for the full control effect
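Neuro2A cells in DMEM with 0.5% FBS, overnight at 37 deg C, given compound at single 50 µM final, then IGF (6 nM final) for 20 min at 37 deg C. Lysed; phospho-Akt Ser473 by HTRF after 24 h, 665/615 ratio.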
gsp ag: agonists of gsp mutant (McCune-Albright syndrome). AID 624287. gsp mutant cells, cAMP HTRF, 30 min. 340,000 tested, 0.13% active. Potency, µM (titrated, usually from 76.9 µM), inactives show at the highest dose activation (cAMP increase), actives largely listed as activators; active = well fitted activation curve with a large enough effect; inconclusive = small, poorly fitted or top-dose-only effect, or another doubt; inactive = no such curve, though single readings can be large or run the other way; cell line not stated here;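 also: phosphodiesterase inhibitor Ro 20-1724 added with compounds to block cAMP breakdown; potency is read from the fitted curve at half-maximal effect; nearly all actives have a fitted effect of over 60% in size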
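Cells stably selected in G418 were plated at 2000/well, grown 16-24 hr, then given compounds in DMSO with the PDE inhibitor […] (300 uM solution added) for 30 min at 37C; cAMP was read by HTRF.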
KCNH2 WT inh: blocks the wildtype human KCNH2 potassium channel; Q12809; U2OS, BacMam KCNH2, thallium flux FluxOr; stronger effect = lower value; activity change, % at 1.84 µM; 340,000 tested, 0.37% active; AID 720551;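 active = maximum activity change below -70%; inconclusive = maximum activity change between -70% and -50%; inactive = maximum activity change above -50%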; also: % is scaled to controls: 0 for no effect and ±100 for the full control effect
Target sequence (Q12809 whole entry, looked up): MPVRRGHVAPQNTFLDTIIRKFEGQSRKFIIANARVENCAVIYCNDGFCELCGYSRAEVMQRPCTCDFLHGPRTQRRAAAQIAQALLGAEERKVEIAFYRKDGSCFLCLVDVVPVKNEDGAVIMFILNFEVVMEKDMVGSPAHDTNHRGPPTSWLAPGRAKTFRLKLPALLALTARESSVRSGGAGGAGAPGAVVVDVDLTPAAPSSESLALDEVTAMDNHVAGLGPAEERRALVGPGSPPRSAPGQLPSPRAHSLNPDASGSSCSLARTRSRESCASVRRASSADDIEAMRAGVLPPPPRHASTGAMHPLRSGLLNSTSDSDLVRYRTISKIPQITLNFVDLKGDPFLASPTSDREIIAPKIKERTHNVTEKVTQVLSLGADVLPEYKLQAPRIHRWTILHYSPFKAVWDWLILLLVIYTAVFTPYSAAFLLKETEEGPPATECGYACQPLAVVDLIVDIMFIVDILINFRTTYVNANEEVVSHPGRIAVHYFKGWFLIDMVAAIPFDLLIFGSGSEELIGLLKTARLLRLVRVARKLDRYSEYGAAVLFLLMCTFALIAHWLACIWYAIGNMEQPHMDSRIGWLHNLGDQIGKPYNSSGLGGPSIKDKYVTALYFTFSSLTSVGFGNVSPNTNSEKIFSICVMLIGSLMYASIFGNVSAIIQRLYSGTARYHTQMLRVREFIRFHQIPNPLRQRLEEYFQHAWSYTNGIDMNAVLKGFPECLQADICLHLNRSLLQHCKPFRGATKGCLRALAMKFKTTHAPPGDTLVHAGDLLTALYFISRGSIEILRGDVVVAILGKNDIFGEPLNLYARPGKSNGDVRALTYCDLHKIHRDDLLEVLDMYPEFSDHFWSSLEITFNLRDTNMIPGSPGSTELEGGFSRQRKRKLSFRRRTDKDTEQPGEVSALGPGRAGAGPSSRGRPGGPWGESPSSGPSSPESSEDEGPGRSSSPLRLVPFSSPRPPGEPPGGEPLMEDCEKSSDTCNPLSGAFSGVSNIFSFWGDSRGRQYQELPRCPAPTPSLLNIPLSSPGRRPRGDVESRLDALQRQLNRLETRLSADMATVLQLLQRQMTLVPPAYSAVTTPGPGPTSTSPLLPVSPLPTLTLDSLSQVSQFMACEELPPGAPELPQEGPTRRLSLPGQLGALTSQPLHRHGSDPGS
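U2OS cells transduced with wild-type KCNH2 virus are loaded with FluxOr dye for 45 min, and thallium flux is measured in kinetic reads before and after stimulation buffer. Rate constants are normalized to DMSO controls.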
* marks the source's active call; other numbers are inactive results; i = inactive; ? = inconclusive; . = no result given; [ ] = dose if it differs, or a comment.

SMILES	KCNH2 3.1 block	GRP78 ERSR act	gsp antagonist	Akt phos inh	gsp ag	KCNH2 WT inh
C=CCn1cc(CN2CCC(C(=O)Nc3cccc(-c4cccc(Cl)c4)c3)CC2)c(C)n1	-93*	-3%	-2%	i	26%	-99*
COc1ccc(N2CCN(c3cc(C)c4ccc(C)cc4n3)CC2)cc1	-102*	-3%	-10%	i	-1%[15.4 µM]	-74*
COC(=O)C1CCCCN1Cc1ccc2c(c1)CN(C(=O)c1ccc(F)cc1)CCO2 (stereo not given)	.	-3%	.	.	.	.
Cc1cc(C)c2sc(N(CCCN(C)C)C(=O)c3ccc(Br)s3)nc2c1	-82*	-13%	8%	i	?	-23
COCCn1nnnc1C(c1ccc2ncccc2c1)N1CCN(c2ccccc2F)CC1 (stereo not given)	13	-2%	0%	-104%*	3%	14
Fc1ccccc1-c1ccc(/C=N/Nc2nc3ccccc3[nH]2)o1	?	16%	40µM*	i	-27%	-15
O=[N+]([O-])c1cc(-c2nc3nc4ccccc4nc3n2CCc2ccccc2)cc([N+](=O)[O-])c1	-21	-4%	35µM*	i	-1%[15.4 µM]	3
COc1cc(CNC2CCCCCC2)cc(OC)c1OC	-15	-2%	9%	i	9%	-10
Cc1ccc(C)c(NC(=O)CSc2nc3nc(-c4cccs4)cc(C(F)(F)F)c3c(=O)[nH]2)c1	19	-4%	-10%	i	20µM*	4
Cc1ccc(/C=C2/SC(=S)N(CCCC(=O)Nc3cc([N+](=O)[O-])ccc3O)C2=O)cc1	-83*	-11%	-9%	i	4%	10
CCN(CC)Cc1c(C(=O)N/N=C/c2ccc(OCc3ccccc3C)cc2)nnn1-c1nonc1N	-96*	0%	-16%	i	?	-123*
Cc1ccc(OCCSc2nnc(-c3cccs3)n2C)cc1	2	-2%	-16%	i	-18%	-4
CSC1=NC2(CC(c3ccccc3)Oc3cc(O)ccc32)CC(C)(C)N1 (stereo not given)	-94*	-3%	17%	i	?	?
CCN1CCCC1CN(Cc1cc2ccc(C)cc2[nH]c1=O)C(=S)Nc1ccc(OC)cc1 (stereo not given)	-48	-3%	-5%	i	-14%	-36
COC(=O)c1cccc2c1-c1ccccc1/C2=N\NC(N)=O	-190*	-4%	4%	i	21%	-147*
COc1ccccc1C1CN(CC(=O)NCC2OCCc3ccccc32)Cc2ccccc2O1 (stereo not given)	.	-3%	.	.	.	.
Cc1cccc(Cn2cnc3c(cnn3C(C)(C)C)c2=O)c1F	.	-2%	.	.	.	.
COC(=O)c1cccc(NC(=O)NC(=O)c2ccccc2Cl)c1	3	-13%	4%	i	22%	3
CC(C)CC(NC(=O)CNC(=O)C(Cc1ccc(O)cc1)NC(=O)C(CO)NC(=O)C(Cc1c[nH]c2ccccc12)NC(=O)C(Cc1cnc[nH]1)NC(=O)C1CCC(=O)N1)C(=O)NC(CCCN=C(N)N)C(=O)N1CCCC1C(=O)NCC(N)=O (stereo not given)	.	-4%	.	.	.	.
Cn1cc(CN2CCN(Cc3ccccc3)CC2)c(-c2cccc(Cl)c2)n1	-99*	-2%	11%	i	1%	7
O=C(C[n+]1ccccc1Cl)c1cccc([N+](=O)[O-])c1	.	-3%	.	.	.	.
Cc1ccc2[nH]c(=O)c(CN(CCCN(C)C)C(=O)Nc3ccc(F)cc3)cc2c1	-42	1%	7.1µM*	i	-8%[15.4 µM]	5
NC(=O)c1ccc(NC(=O)C2CCCO2)cc1 (stereo not given)	3	-2%	-11%	i	-28%	-5
CCOC(=O)N/N=C1/C[C@@H](O)[C@@H](O)[C@@H]2[C@@H]3C(=O)N(CC)C(=O)[C@H]3CC[C@@H]12	.	-4%	.	.	.	.
Cc1ccccc1Cc1nc2cccnc2n1C1CCN(C(=O)CC2NC(=O)c3ccccc32)CC1 (stereo not given)	.	-6%	.	.	.	.
SMILES	KCNH2 3.1 block	GRP78 ERSR act	gsp antagonist	Akt phos inh	gsp ag	KCNH2 WT inh
CCCC(=O)Nc1cc(C(=O)O)ccc1Sc1ccccc1	19	-7%	-20%	i	-13%[15.4 µM]	5
COc1cc(OC)cc(C(=O)N2CCCC(n3cc(C(=O)NCC(C)C)nn3)C2)c1 (stereo not given)	.	-1%	.	.	.	.
COc1ccc(-c2csc3nc(C)nc(N4CCC(C)CC4)c23)cc1OC	-137*	-4%	-17%	i	-12%[15.4 µM]	6
Cc1c(C)c2c(c(C)c1OC(=O)CCC(=O)O)CC[C@@](C)(CCC[C@H](C)CCC[C@H](C)CCCC(C)C)O2	.	-2%	.	.	.	.
Oc1ccc(-c2cnccn2)cc1CN1CCN(C2CCCCC2)CC1	.	-3%	.	.	.	.
N#CC(c1ccccc1O)N1N=C(c2ccccc2)CC1c1ccccc1 (stereo not given)	-12	3%	-6%	i	0%	-6
O=C(CN1Cc2ccccc2OC(c2ccccc2F)C1)NC(c1ccccn1)C(F)(F)F (stereo not given)	.	-4%	.	.	.	.
CC1(C)CC(=O)CC2(C1)NCC(c1ccccc1)c1c2[nH]c2ccccc12 (stereo not given)	-102*	1%	-27%	i	0%	-75*
COC(=O)C1=C(C)NC(c2c(O)ccc3ccccc23)C(C(=O)OC)=C1C (stereo not given)	-85*	-2%	-1%	i	15%[15.4 µM]	8
O=C(Nc1cc(C(F)(F)F)ccc1N1CCOCC1)c1cccnc1Cl	-2	1%	-9%	-111%*	-3%	8
Cc1nc(-c2ccc(F)cc2)c(CC(=O)N(C)CC(=O)Nc2ccc(Cl)c(C(F)(F)F)c2)s1	21	-5%	32µM*	i	20%	-2
Cc1cccc2c(C(O)c3cn(C)c4ccccc34)c[nH]c12 (stereo not given)	.	2%	.	.	.	.
CCOC(=O)c1ccc(NC(=O)COc2cc3oc(=O)c(CC(C)O)c(C)c3cc2Cl)cc1 (stereo not given)	15	-6%	4%	i	-2%	8
CC(C)c1ccc(C2NC(C(=O)O)CS2)cc1 (stereo not given)	4	-2%	17%	-105%*	?	-17
COc1cc(OC)c2c(-c3cccc(/C=C/c4ccc(F)cc4)c3)cc(=O)oc2c1	-19	0%	4%	i	.	-153*
Cc1nc2c(cnn2-c2ccccc2Cl)c(=O)n1-c1ccc(C(C)C)cc1	-7	-3%	35µM*	i	-35%	1
Cc1ccc(-c2c(C(=O)N/N=C/c3ccc4c(c3)OCO4)nnn2-c2nonc2N)cc1	-2	-3%	25µM*	i	21%	3
CCOC(=O)c1cc(-c2ccc(OC)cc2)nn1-c1ccc(C(=O)O)cc1	26	-1%	35µM*	i	-3%	4
O=C(NCCC1=CCCCC1)C(c1ccccc1)c1ccccc1	0	4%	-5%	-117%*	-21%	-2
O=C(NCc1cccc(Cl)c1)c1cnccn1	0	-3%	4%	-86%*	-19%	-11
O=C(c1ccc(Cl)cc1)C1CCCN(Cc2cccn2-c2ccccn2)C1 (stereo not given)	-105*	-4%	9%	i	?	-109*

Screening results (PubChem)
